# Test results: PubChem BioAssay (NCI)
# About 83,000 compounds went through this panel and 20% of them were active in at least one assay; those are over-represented in the sample as a whole.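 Results are percent growth after 48 hours of single-concentration exposure. 100 means growth as in untreated cells, lower positive values show inhibition; negative values down to -100 show cell death.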 Values without a mark were called inactive. Calls of active or inactive are those of the source. The calls were made as follows: active = growth percent below 10; inactive = the rest.
# Tested on: IGROV1 ovarian
# Assay: NCI-60 one-dose screen, 48 h (100 = growth as untreated, 0 = no growth, -100 = all killed)
# Details: 10 µM unless noted
row,Structure (SMILES),growth
1,CC(=O)OC1/C=C\CC/C=C\C1 (configuration not stated),110%
2,O=c1[nH]c(=S)[nH]c(O)c1/C=C1\C=Nc2ccccc21,40.3%
3,CCOC1=C(Cl)C(=O)C(OCC)=C(Cl)C1=O,99.1%
4,Cc1ccc(C(=O)NN)cc1,124%
5,O=C1C(=O)c2ccccc2C(O)=C1CCCc1ccc(Oc2ccccc2)cc1,34.7%
6,Oc1ccc([S+](c2ccc(O)cc2)c2ccc(O)cc2)cc1,110%
7,Cn1c2c(cc(S(=O)(=O)c3ccccc3)c1=O)CCc1c-2cnn1-c1ccc(Cl)cc1,50.6%
8,CCCCCN1CCN(C(CC(=O)c2ccccc2)C(=O)c2ccccc2)CC1 (configuration not stated),57.8%
9,S=C(N/N=C/c1cc(Cl)cc(Cl)c1)NC12CC3CC(CC(C3)C1)C2,78.1%
10,CC(=O)c1ccc2c(c1)c1ccccc1n2C,87.6%
11,CC1(C)NC(=S)NC1=O,116%
12,O=C(NC1CCN(Cc2ccccc2)CC1)c1cc(-c2cccnc2)nc2ccc(Cl)cc12,80.5%
13,O=C(O)CS(=O)c1ccc(Cl)cc1 (configuration not stated),115%
14,Cc1ccc(S(=O)(=O)NC(CCC(=O)Nc2ccccc2)C(=O)Nc2ccccc2)cc1 (configuration not stated),-25.1% (active)
15,COc1ccc(/C=C2\CCCC3=C2N=C2SC=NN2C3c2ccc(OC)c(OC)c2)cc1OC (configuration not stated),47.8%
16,O=C1C(Br)=CC2C1C1C3CCC3C2(Br)C12OCCO2 (configuration not stated),36.7%
17,Oc1ccc(Br)cc1/C=N/NC(=S)NC12CC3CC(CC(C3)C1)C2,5.57% (active)
18,Cc1ccc([C@@H]2C[C@H](O)Cc3ccccc3N2)s1,100%
19,CCCCCCC(C)N(CC(C)(C)O)C(=O)c1ccc([N+](=O)[O-])cc1 (configuration not stated),88.1%

row,Structure (SMILES),growth
1,CC[n+]1c(C)ccc2cc(C)ccc21,104%
2,CCN(CC)CCCNc1c2ccc(Cl)cc2nc2ccc(OC)cc12,6.62% (active)
3,O=C(NCCNCCO)c1cc([N+](=O)[O-])cc([N+](=O)[O-])c1O,107%
4,COC1=C(OC)C(=O)c2ccccc2C1=O,104%
5,O=C(/C=C\c1ccc(NCc2ccc(C(=O)O)cc2)cc1)CCl,90.4%
6,O=C(/C(Br)=C/c1ccccc1)c1ccccc1,27.5%
7,CC1Cc2cc(F)ccc2-n2cccc21 (configuration not stated),92%
8,Oc1ccc(CN(Cc2ccc(C(F)(F)F)cc2)Cc2ccc(O)c3ncccc23)c2cccnc12,20%
9,CNc1ccc(Nc2ccc(S(=O)(=O)O)cc2)c2c1C(=O)c1ccccc1C2=O,105%
10,CC(=O)Nc1ccc(C(=O)/C=C/c2ccc(N(C)C)cc2)cc1,95.4%
11,Cc1sc(NC(=O)c2ccc(C(C)(C)C)cc2)c(C(=O)O)c1C,70.9%
12,O=C(CBr)OCc1ccc([N+](=O)[O-])o1,10.5%
13,CCCCN(CCC)CCCCCCCCCCN1CCCc2ccccc21,48.5%
14,C=C(C)[C@@H]1CC[C@]2(COC(=O)c3ccccc3C(=O)O)CC[C@]3(C)[C@H](CC[C@@H]4[C@@]5(C)CCCNC(C)(C)[C@@H]5CC[C@]43C)[C@@H]12,54.5%
15,COc1ccc(/C=C/C(=O)/C=C/c2cc3ccccc3[nH]c2=O)cc1,130%
16,CCCCCC(=C/c1ccccc1)/C=N/N=C(N)N,-63.3% (active)
17,CC([C@H]1CC=C2C3CCC4=C[C@@H](N(C)C)CC[C@]4(C)C3CC[C@@]21C)N(C)C (some centres not stated),50.8%
18,C=CN(C)S(C)(=O)=O,51.5%
